# Mac1 fbg enh = enhancers of CD11b/CD18 adhesion to fibrinogen, primary screen, K562 cells, luminescence; Integrin beta-2 (Homo sapiens) + Integrin alpha-M (Homo sapiens), P05107+P11215; ATPlite luminescence; activation, % at 10 µM; 0.07% of 93,000 active; AID 1499, 2009;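 active means 10 µM primary screen giving 50% or more activity, confirmed by 40% or more on retest at that dose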
# ERa SRC1 pot = enhancers of ERα–SRC-1 coactivator binding, primary screen, biochemical, TR-FRET, ERα LBD, low estradiol; 1.3% of 86,000 active; coactivator binding (% of control), % at 25.6 µM; TR-FRET ERalpha-LBD/SRC-Cy5 coactivator binding, 2 h; 100 = basal binding, no effect; AID 639, 2007; in the data active means activity above about 200%;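 further: binding measured in presence of low estradiol as agonist stimulus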
# Target sequence (P03372 whole entry, looked up, the tested form may be a part): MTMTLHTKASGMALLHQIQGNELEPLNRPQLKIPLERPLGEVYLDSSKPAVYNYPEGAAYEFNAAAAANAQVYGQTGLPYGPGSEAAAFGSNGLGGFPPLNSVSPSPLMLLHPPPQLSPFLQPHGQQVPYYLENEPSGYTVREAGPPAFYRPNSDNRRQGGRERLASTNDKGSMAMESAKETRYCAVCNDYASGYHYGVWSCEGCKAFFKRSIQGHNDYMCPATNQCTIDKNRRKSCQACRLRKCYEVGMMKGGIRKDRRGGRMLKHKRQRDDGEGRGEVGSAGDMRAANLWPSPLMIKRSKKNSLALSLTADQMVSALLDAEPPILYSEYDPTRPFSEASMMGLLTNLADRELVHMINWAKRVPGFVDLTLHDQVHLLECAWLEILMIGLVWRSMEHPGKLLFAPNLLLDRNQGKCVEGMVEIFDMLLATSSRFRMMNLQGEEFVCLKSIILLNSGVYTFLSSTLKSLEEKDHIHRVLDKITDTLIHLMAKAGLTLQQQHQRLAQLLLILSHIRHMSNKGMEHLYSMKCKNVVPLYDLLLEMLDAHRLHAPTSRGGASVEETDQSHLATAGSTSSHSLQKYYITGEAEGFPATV
# ERb SRC1 inh = inhibitors of ERβ-SRC1 coactivator interaction, primary screen, biochemical, TR-FRET, ERβ LBD, SRC-1 peptide | TR-FRET ER-beta LBD / SRC1-Cy5 peptide binding; receptor agonist-loaded with 1 µM estradiol | AID 633, 2007 | inhibition, % at 25.6 µM | 1.3% of 86,000 active;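 active means compounds whose percent inhibition of the receptor-coactivator binding signal exceeds about 50% in the single-dose screen, limit read from the data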
# ERa SRC1 inh = ERα–SRC-1 coactivator interaction inhibitors, primary screen, biochemical, TR-FRET, ERα LBD, estradiol-bound; 1.7% of 86,000 active; Estrogen receptor (Homo sapiens), P03372; TR-FRET ER-alpha LBD / SRC-1 peptide; inhibition, % at 25.6 µM; AID 629, 2007; in the data active means inhibition above about 50%
# Mac1 fbg inh = inhibitors of CD11b/CD18 adhesion to fibrinogen, primary screen, K562 cells, luminescence; ATPlite luminescence; Mn2+ added to activate the integrin; AID 1497, 2009; 0.54% of 93,000 active; Integrin beta-2 (Homo sapiens) + Integrin alpha-M (Homo sapiens), P05107+P11215; inhibition, % at 10 µM;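 active means primary inhibition of 50% or more at 10 µM, then 40% or more on retest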
# Numbers stand for hits; . = inactive; / = no result shown; [ ] = remark or other dose. Rows were chosen to be rich in hits. Some 3.1% of all compounds tested hit in one or more screens of this group.
SMILES,Mac1 fbg enh,ERa SRC1 pot,ERb SRC1 inh,ERa SRC1 inh,Mac1 fbg inh
CCOC(=O)C1C(c2ccc3c(c2)OCO3)NC(=O)NC1(O)C(F)(F)F (centres undefined),.,.,.,.,.
O=C(CCc1ccc(S(=O)(=O)NCCc2ccccc2)cc1)NCc1ccco1,/,.,.,.,/
c1ccc(C2=NNC(=NC3CC3)SC2)cc1,/,.,.,.,/
CNC(=O)c1c(NC(=O)c2nc3ccccc3s2)sc2c1CCC2,.,.,53,72[fluorescence artefact?],.
CCOC(=O)c1c(C)sc2c1N(C(=O)CN1CCOCC1)c1cc(Cl)ccc1S2,.,.,.,.,.
Cc1cc(C)c(C#N)c(OCC(=O)c2ccccc2)n1,.,.,.,.,.
Cc1ccc(CCN2CC(C(=O)NCCN3CCCCCC3)CC2=O)cc1 (centres undefined),.,.,.,.,.
O=C(C1COc2ccccc2O1)N1CCCC1 (centres undefined),.,.,.,.,.
CC1CCc2c(sc(NC(=O)c3ccc(Cn4cc([N+](=O)[O-])cn4)o3)c2C#N)C1 (centres undefined),.,.,64,61,.
c1ccc2[nH]c(-c3ccnc4ccccc34)nc2c1,.,.,.,.,.
COc1cccc(C(=O)CN(C(=O)c2ccc(Cl)c(Cl)c2)N2C(=O)C3CCCCC3C2=O)c1 (centres undefined),.,.,.,.,.
COc1ccc(OCC(=O)N2CCN(C(=O)c3ccccc3)CC2)cc1,.,492.2[fluorescence artefact?],.,.,.
CCCCC(=O)c1ccc(O)cc1O,/,.,.,.,/
O=C(COc1ccccc1)N(CCc1ccccc1)c1nc(-c2ccc(F)cc2)cs1,.,/,/,/,.
O=[N+]([O-])c1ccc(CSc2nc3ccccc3o2)cc1,.,/,/,/,.
C=CCn1c(NC(=O)c2ccccc2)c(C#N)c2nc3ccccc3nc21,/,.,.,74[fluorescence artefact?],/
O=C1COc2ccc(C(=O)CSc3nnc(-c4cccs4)n3Cc3ccccc3)cc2N1,.,.,.,.,.
CC(=O)c1ccc(NC(=O)Nc2cccc(Cl)c2)cc1,.,.,.,.,97
COc1cccc(-c2cc(C(=O)NCc3ccc(Cl)cc3)no2)c1,/,.,.,70[fluorescence artefact?],/
Cn1nnnc1SCCNS(=O)(=O)c1ccccc1,.,.,.,.,.
Cn1c(SCC(=O)N2c3ccccc3CCc3ccccc32)nnc1-c1ccc(O)cc1,.,/,/,/,.
COc1ccc(OCC(=O)Nc2cccc(-c3nc4ccccc4o3)c2)cc1,.,.,.,.,.
Cc1cc(CSc2ccccc2)ccc1NC(=O)c1ccc(Cl)c([N+](=O)[O-])c1,.,/,/,/,.
CN(CC1CCCO1)S(=O)(=O)c1ccc(C(=O)Nc2nc3cc4c(cc3s2)OCO4)cc1 (centres undefined),/,.,.,63[fluorescence artefact?],/
COc1ccc(C(N)CCc2ccc(C)o2)cc1 (centres undefined),.,.,74,95[fluorescence artefact?],.
SMILES,Mac1 fbg enh,ERa SRC1 pot,ERb SRC1 inh,ERa SRC1 inh,Mac1 fbg inh
COCCN1CCn2c(nc3cc(NC(=O)c4cccs4)ccc32)C1,.,.,.,74[fluorescence artefact?],.
O=C(Nc1ccc2nn(-c3ccccc3)nc2c1)c1ccc2c(c1)OCO2,.,.,.,51,.
CCCCOc1ncnc2c1[nH]c1ccc(F)cc12,.,.,.,.,.
CN(CC(=O)OCC(=O)c1c(N)n(C)c(=O)n(C)c1=O)S(=O)(=O)c1ccc(Cl)cc1,.,/,/,/,.
CC1(C)C(=O)C2(CCCCC2)C(=O)OC1c1ccc(O)cc1 (centres undefined),.,218,.,.,.
CCOc1ccc(-c2nnc(Nc3ccc(OC)c(C(=O)N4CCCCC4)c3)c3ccccc23)cc1,.,/,/,/,.
Cn1c(SCC(=O)NC2CCCCC2)nnc1-c1cc2cc(Cl)ccc2o1,.,428.9[fluorescence artefact?],.,.,.
Cc1oc(-c2cc(Cl)ccc2Cl)cc1-c1nn2c(C)nnc2s1,/,.,.,.,/
Cc1onc(-c2ccccc2Cl)c1C(=O)Nc1cccc2nsnc12,.,263[fluorescence artefact?],.,.,.
CCCCCOP(=O)(OCCCCC)C1(NS(=O)(=O)c2ccccc2)C=CC(=O)c2ccccc21 (centres undefined),.,.,.,.,.
C=CCOC(=O)c1sc(N2C(=O)c3oc4ccccc4c(=O)c3C2c2ccco2)nc1C (centres undefined),/,.,61,54,/
N=c1c(-c2nc3ccccc3[nH]2)cc(C(=O)c2cccs2)nn1-c1ccc(Cl)cc1,/,.,52,90[fluorescence artefact?],/
CCOc1ccc(OCC)c(NC(=O)CSc2nc3ccccc3c(=O)n2C)c1,.,.,.,50.2[fluorescence artefact?],.
CCOC(=O)Cc1csc(NC(=O)CCCCCN2C(=O)c3cccc4cccc(c34)C2=O)n1,/,.,58[fluorescence artefact?],69[fluorescence artefact?],/
CCOC(=O)c1[nH]c(C)c(C(=O)NCc2ccc(OC)cc2)c1C,.,.,.,.,.
O=C(Cn1cc(C(=O)c2cccs2)c2ccccc21)NC1CCCCC1,.,.,.,.,.
CC(=O)c1cccc(S(=O)(=O)NC2CC2)c1,.,/,/,/,.
c1ccc(-c2nc(N3CCN(c4ccccc4)CC3)nc(-n3ccnc3)n2)cc1,.,.,.,83[fluorescence artefact?],.
CCn1c2ccccc2c2nnc(SCC(=O)Nc3ccc4c(c3)OCO4)nc21,.,.,.,50,.
O=C(NCc1ccco1)c1ccc(=O)[nH]n1,.,.,67[fluorescence artefact?],.,.
O=C(N/N=C/c1cccc(Oc2ccccc2)c1)c1ccccc1Br,.,/,/,/,.
Cc1csc(NC(=O)C2COc3ccccc3O2)n1 (centres undefined),.,.,.,.,.
C=CCn1c(SCC(=O)c2ccc(O)c(O)c2)nnc1-c1ccccc1OC,.,.,.,.,.
Cc1ccc(-n2nnnc2SCC(=O)Nc2ncc(Cc3ccccc3Cl)s2)cc1,.,/,/,/,.
Cc1ccc(C)n1-c1ccc(C(=O)O)cc1,.,.,.,54[fluorescence artefact?],.
SMILES,Mac1 fbg enh,ERa SRC1 pot,ERb SRC1 inh,ERa SRC1 inh,Mac1 fbg inh
COc1ccccc1NC(=O)Cn1nnc(-c2ccccc2NC(=O)c2ccco2)n1,.,.,.,.,.
CSCCOC(=O)c1[nH]c2c(c1C)C(=O)CC(c1ccco1)C2 (centres undefined),.,.,50,56,.
CCCCc1nnc(NC(=O)C2CC(=O)N(c3ccc4c(c3)OCCO4)C2)s1 (centres undefined),.,/,/,/,.
Cc1ccc(C)c(S(=O)(=O)C(C#N)c2nc3ccccc3nc2N2CCCC2)c1 (centres undefined),.,.,.,.,.
COc1cc(C(Nc2ccccn2)c2ccc3ccc(C)nc3c2O)cc(OC)c1O (centres undefined),.,.,65,64[fluorescence artefact?],.
O=c1c2cc(N3CCOCC3)ccc2[nH]c(=S)n1CCCN1CCCCCC1,.,.,.,75[fluorescence artefact?],.
Cc1ccc(-c2nnc(SCC(=O)Nc3ccc4c(c3)oc3ccccc34)n2C)c(Cl)c1,.,.,.,.,59.9
CCOc1ncccc1C(=O)OCc1cc(=O)oc2c(C)c(C)ccc12,.,287[fluorescence artefact?],.,.,.
O=C1[C@@H]2[C@@H]3C[C@@H]([C@H]4ON=C(c5ccc(OCc6ccccc6)cc5)[C@@H]34)[C@@H]2C(=O)N1c1ccc2c(c1)OCO2,.,/,/,/,.
COCCCn1c2nc3ccccc3nc2c2c(=O)n(Cc3ccc(Cl)cc3)cnc21,.,.,.,56[fluorescence artefact?],.

# Screening data (PubChem BioAssay)
